Screens: PubChem, National Center for Advancing Translational Sciences (NCATS)
A selection: hits, their analogues and other compounds. The true share with any hit is near 3%.
TrxR1 substrate – rat thioredoxin reductase 1 substrate activity; 390,000 tested, 0.01% active; purified TrxR1 substrate turnover, NADPH consumption readout; AID 588456; Potency, µM (doses to about 114 µM), for inactives: top-dose activity change, negative = substrate turnover; note: % is set by controls: 0 for no effect and ±100 for the full control effect; nearly all actives have a fitted effect of over 50% in size
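Rat TrxR1, dispensed at 90 nM, was prereduced with 400 uM NADPH (final) for 5 min at ~22 deg C, then incubated with compound 15 min before 400 uM selenite. A first-read NADPH fluorescence drop versus no-compound background flagged substrates.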
A549 viability – counter-screen for Nrf2 inhibitors: cytotoxicity in A549 cells | A549 ARE-Fluc cells, CellTiter-Fluor viability, 18-24 h | Potency, µM (series often up to 46 µM), inactives show at the highest dose activity change, negative = cytotoxicity, usual class: inhibitors | 390,000 tested, 0.16% active; note: % is set by controls: 0 for no effect and ±100 for the full control effect
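Cytotoxicity counterscreen: CellTiter-Fluor fluorescence was measured in A549 ARE_Fluc cells after 18-24 h of compound exposure in a concentration series. The subsequent BugLite luminescent read reports ARE-luciferase activity.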
Nrf2 block – Nrf2 pathway inhibition; 360,000 tested, 2.1% active; A549 ARE-Fluc reporter, luciferase luminescence, 18-24 h; Potency, µM (top dose mostly 46 µM), for the others: at the top dose activity change, negative = inhibition, hits mostly inhibitors; note: % is set by controls: 0 for no effect and ±100 for the full control effect; nearly all actives have a fitted effect of over 60% in size
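In this cell-based qHTS, ARE-driven firefly luciferase in A549 cells reports Nrf2 activity; the luminescent signal after BugLite lysis is the measured value, with a prior CellTiter-Fluor read for cell health.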
Nrf2 activator – Nrf2 pathway activation | 410,000 tested, 0.31% active | AREc32 ARE-luciferase reporter (MCF7-derived line), luminescence, 24 h | AID 624171 | Potency, µM (doses to about 46.1 µM), without a hit: at the highest dose activation, hits mostly activators; note: % of control where 0% means no effect; nearly all actives have a fitted effect of over 65% in size
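Nrf2 activation is followed as ARE-luciferase induction in the AREc32 line after one day of compound treatment; luminescence is read with Steady-Glo.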
GALK inhibitor – blocks human galactokinase activity; 270,000 tested, 0.007% active; Purified GALK, Kinase-Glo residual ATP luminescence; Potency, µM (doses to about 57.5 µM), inactives show at the highest dose activity change, negative = inhibition, usual class: inhibitors; note: % is set by controls: 0 for no effect and ±100 for the full control effect
Target sequence (P51570 whole entry, looked up): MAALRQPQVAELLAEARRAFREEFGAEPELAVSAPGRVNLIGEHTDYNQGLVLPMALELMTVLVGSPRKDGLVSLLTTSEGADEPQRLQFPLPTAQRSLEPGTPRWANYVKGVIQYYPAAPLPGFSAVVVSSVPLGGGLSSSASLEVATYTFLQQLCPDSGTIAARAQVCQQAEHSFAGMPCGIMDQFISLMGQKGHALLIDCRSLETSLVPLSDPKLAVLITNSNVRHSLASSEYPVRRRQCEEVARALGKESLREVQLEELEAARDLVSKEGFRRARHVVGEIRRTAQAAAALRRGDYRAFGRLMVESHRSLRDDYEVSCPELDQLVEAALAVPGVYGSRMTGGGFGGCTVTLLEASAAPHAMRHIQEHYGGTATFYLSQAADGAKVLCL
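5 nM enzyme, 35 uM ATP, 100 uM galactose, 20 mM HEPES pH8.0, 5 mM MgCl2; 1 h RT; residual ATP by Kinase-Glo Plus luminescence, qHTS format.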
TrxR1 inh – inhibitors of rat thioredoxin reductase 1; Potency, µM (titrated, usually from 114 µM), for the others: top-dose activity change, negative = inhibition, most hits filed as inhibitors; recombinant rTrxR1, NADPH fluorescence consumption, selenite substrate; 390,000 tested, 1% active; O89049; AID 588453; note: % is set by controls: 0 for no effect and ±100 for the full control effect; nearly all actives have a fitted effect of over 65% in size
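Rat TrxR1 (90 nM in the dispensed reagent) was pre-reduced with 400 uM NADPH for 5 min at room temperature, then incubated with compound for 15 min. After 400 uM selenite was added, NADPH fluorescence (Ex 340/Em 450 nm) was followed for 8 min.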
* = called active by the depositor; ? = inconclusive; nt = no result given; ! = not confirmed by another sample; [ ] = remark or other dose. Calls come from the whole dose curve; as a rule, active = well fitted curve in the direction sought with a large enough effect; inconclusive = small, poorly fitted or top-dose-only effect, or another doubt; inactive = no such curve, though single readings can be large; an effect the other way counts as inactive or inconclusive. Potency is the fitted concentration of half-maximal effect.

SMILES	TrxR1 substrate	A549 viability	Nrf2 block	Nrf2 activator	GALK inhibitor	TrxR1 inh
CC(=O)Nc1ccc(-c2cc(NC(C)=O)n(-c3ccccc3)n2)cc1	8%[57.1 µM]	-1%	nt	0%	2%	11%[57.1 µM]
Cc1cc(=O)[nH]c2ccc(O)cc12	34%	nt	nt	nt	nt	1%
COC(=O)c1c(SC)nc2ccccc2c1OCc1ccc(C)cc1C	-1%[57.1 µM]	2%	3%	5%	nt	20%[57.1 µM]
O=S(=O)(c1c(F)cccc1F)N1CCN(S(=O)(=O)c2c(F)cccc2F)CC1	nt	-4%	?	nt	nt	nt
Cc1cc(C(=O)NC2CCCc3c2cnn3-c2ccc(C(C)(C)C)cc2)nn1C (configuration not stated)	-13%	-21%	2.6µM*	3%	-6%	-9%
CC(C)CC(=O)Nc1ccc(C(=O)NNC(=S)NC(=O)C2CCCCC2)cc1	8%	2%	8.2µM*	-1%	-1%	-9%
CC1CCN(c2ccccc2NC(=S)NC(=O)c2ccc(-c3cccc([N+](=O)[O-])c3)o2)CC1	-5%	2%	-14%	2%	0%	-23%
Cc1cccc2sc(N(CCN(C)C)C(=O)/C=C/c3cccs3)nc12	-4%	?	-18%	11µM*	0%	-18%
COc1cc(-c2ccc3ncnc(N(C)Cc4csc(C)n4)c3c2)cc(OC)c1OC	nt	1%	-23%	nt	nt	nt
Cc1nc2ccccc2n1Cc1ccc(Cl)cc1	6%	9%	18µM*	4%	nt	19%
COc1ccc(-c2nc3c(C#N)c[nH]n3c2NC2CCCCC2)c(OC)c1	-6%	-15%	?	5%	nt	3%
CCOc1ccc(NC(=O)CSc2nc(N)c(-c3ccccc3)c(=O)[nH]2)cc1	8%	-1%	-7%	0%	-1%	17%[57.1 µM]
Cc1ccc(-c2cc(NC(=O)CCl)n(-c3ccccc3)n2)cc1	2%	-8%	0%	0%	0%	35µM*
COc1ccc(C(=O)/C=C/c2cc(C(=O)O)cc3c2OCOC3)c(O)c1	-14%	?	?	?	2%	?
CN(C)c1ccc(C=c2c3ccccc3n3c2cc(-c2ccccc2)[n+]3C)cc1	1%[11.4 µM]	16µM*	5.8µM*	0%	nt	6%[11.4 µM]
COc1cc2nc(N(C)C)nc(NC3CCN(C)CC3)c2cc1OC	42%	nt	nt	nt	nt	-30%
COc1ccc2[nH]c(C(=O)N/N=C/c3ccc(O)cc3O)cc2c1	12%[57.1 µM]	-30%	2.3µM*	-1%	5%	4%[57.1 µM]
CCOC(=O)c1ccc2c(c1)C1C=CCC1C(C(=O)O)N2 (configuration not stated)	nt	nt	nt	nt	3%	nt
COC(=O)[C@H](Cc1ccccc1)NC(=O)N1Cc2ccccc2C[C@H]1C(=O)OC	2%	11%	8%	0%	-1%	12%
COc1ccc(CCSc2n[nH]c(C(C)C)n2)cc1	0%	nt	nt	nt	nt	12%
O=C(Nc1cccc(S(=O)(=O)NC2=NCCCCC2)c1)c1cc(-c2ccco2)nc2ccccc12	13%	-13%	?	27%	-6%	50µM*
O=C(Nc1ccc(CN2CCS(=O)(=O)CC2)cc1)c1ccc(F)cc1	3%	0%	10%	0%	nt	33%
CC(C)N1CC=C2C(C#N)=C(N)C(C#N)(C#N)C(c3ccccc3)C2C1 (configuration not stated)	85%	-16%	?	0%	0%	12%
CCOC(=O)c1cccc(NC(=O)Cn2nc3c(cc2=O)CCCC3)c1	-2%[57.1 µM]	-7%	nt	1%	nt	19%[57.1 µM]
O=C(CSc1nnc(NC(=O)c2ccccc2)s1)NCc1ccco1	-4%	-3%	10%	4.5µM*	7%	7%
SMILES	TrxR1 substrate	A549 viability	Nrf2 block	Nrf2 activator	GALK inhibitor	TrxR1 inh
COC(=O)c1cc(CSc2nc3ccc(C)cc3[nH]2)oc1C	-12%	-3%	21µM*	2%	2%	-9%
O=C(Cn1c(C(F)(F)F)nc2ccccc21)c1ccccc1	-3%	-7%	21µM*	0%	3%	2%
O=C(O)/C=C/S(=O)(=O)c1ccc2ccccc2c1	7%	-5%	8%	27%	3%	11µM*
O=S1(=O)C=C(SCc2cccc(Cl)c2)Nc2ccccc21	-4%	0%	21µM*	-1%	-3%	-3%
COc1ccc(NC(=O)CSc2oc(-c3ccc(C)cc3)nc2S(=O)(=O)c2ccc(C)cc2)c(OC)c1	7%[2.29 µM]	-1%	-26%[9.27 µM]	0%	nt	50µM*
CC(C)c1ccc(N(C(=O)c2snc(C(N)=O)c2N)C(C(=O)NCC2CCCO2)c2ccc(N(C)C)cc2)cc1 (configuration not stated)	7%[0.0914 µM]	?	18µM*	0%	-1%	-3%
Cc1ccc(-c2ccc(/C=C3/NC(=O)NC3=O)o2)cc1[N+](=O)[O-]	-4%	?	?	6%	0%	-18%
COC(=O)c1c(NC(=O)CCCOc2ccccc2C)sc2c1CCC2	7%	5%	7%	3%	nt	-13%
C/C(N)=C(/C#N)C(=O)CSc1nnc(SCc2ccc(Cl)cc2)s1	3%	-15%	21µM*	6%	-1%	4%
O=C(Cn1ccc2cc(S(=O)(=O)N3CCCCCC3)ccc21)NCCc1ccc(Cl)cc1	-4%	-2%	26µM*	6%	nt	29%
COc1ccc(-c2cc3ccccc3oc2=O)cc1NC(=O)c1ccc([N+](=O)[O-])o1	-9%	-14%	?	6.3µM*	7%	-8%
N#Cc1ccccc1NC(=O)c1ccccc1OCC(=O)Nc1ccc2c(c1)oc1ccccc12	6%	3%	?	3%	nt	8%
CN(C)Cc1c(C(=O)N/N=C/c2ccccc2OCc2c(F)cccc2Cl)nnn1-c1nonc1N	-6%	4%	3%	0%	-1%	5%
Cc1cccc(C)c1N=C1C(=O)Nc2ccccc21	2%	-17%	18µM*	-1%	-1%	8%
Cc1ccc(Oc2nnc(-c3cccs3)c3ccccc23)cc1	-7%[57.1 µM]	3%	-4%	-1%	0%	11%[57.1 µM]
COc1cccc(OCC(=O)NN=C2c3ccccc3-c3ccccc32)c1	5%	2%[1.84 µM]	18µM*	-1%	-1%	19%
O=C(Nc1ccc(C(F)(F)F)cc1)N1CCN(c2ccnc3cc(Cl)ccc23)CC1	-5%[11.4 µM]	?	18µM*	10%	nt	72%[57.1 µM]
Cc1nc2scc(-c3ccccc3)c2c(=O)n1N=C1C=CC(=O)C=C1	4%[57.1 µM]	-10%	-13%	10µM*	-1%	3.2µM*
